Most compounds without a hit are left out; they make up all but 3.5% or so of the library.
TEAD-YAP block: TEAD-YAP interaction inhibition; HEK-TIYL cells, TEAD-Gal4/YAP UAS-luciferase luminescence; inhibition, % at 9.12 µM; 640,000 tested, 1.4% active; AID 1259422; in the data active means inhibition above about 32%;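 further: 0% = median of test compound wells and 100% = reference inhibitor wells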
FBW7 act: activators of human E3 ligase FBW7; Q969H0; AlphaScreen FBW7–phospho-cyclin E peptide binding, activator screen; normalized activity (activation), % at 26.1 µM; 650,000 tested, 0.13% active; AID 1259310; in the data active means normalized activity above about 1.9%;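 further: purified mutant Fbw7 with reduced substrate affinity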
Target sequence (Q969H0 whole entry, looked up): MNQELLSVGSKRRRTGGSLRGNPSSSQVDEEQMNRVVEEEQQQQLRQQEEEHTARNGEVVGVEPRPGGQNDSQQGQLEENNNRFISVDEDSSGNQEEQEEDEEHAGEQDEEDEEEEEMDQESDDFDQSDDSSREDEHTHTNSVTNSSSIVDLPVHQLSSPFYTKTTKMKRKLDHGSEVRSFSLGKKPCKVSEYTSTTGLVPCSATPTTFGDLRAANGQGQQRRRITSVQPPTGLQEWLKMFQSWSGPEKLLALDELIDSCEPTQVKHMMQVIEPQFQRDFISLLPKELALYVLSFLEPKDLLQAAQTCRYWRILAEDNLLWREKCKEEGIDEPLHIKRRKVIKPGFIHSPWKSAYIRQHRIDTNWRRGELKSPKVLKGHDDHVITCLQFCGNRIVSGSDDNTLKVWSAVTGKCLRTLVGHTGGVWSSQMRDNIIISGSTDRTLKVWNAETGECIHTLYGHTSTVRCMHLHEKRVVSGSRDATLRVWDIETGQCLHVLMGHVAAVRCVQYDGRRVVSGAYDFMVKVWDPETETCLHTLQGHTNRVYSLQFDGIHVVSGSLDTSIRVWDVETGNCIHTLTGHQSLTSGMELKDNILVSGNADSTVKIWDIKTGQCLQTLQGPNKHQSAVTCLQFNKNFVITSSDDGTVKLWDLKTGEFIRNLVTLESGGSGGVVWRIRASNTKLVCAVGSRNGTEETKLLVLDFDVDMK
GPR151 ag: human GPR151 activation; Q8TDV0; PathHunter beta-arrestin GPR151 cells, luminescence; 650,000 tested, 1% active; activation, % at 11.2 µM; in the data active means activation above about 4.9%;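 further: 0% = median of compound wells and 100% = cells with positive control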
MITF primary: inhibitors of human MITF. O75030. AlphaScreen MITF homodimerization, bead proximity signal. inhibition, % at 2.6 µM. 650,000 tested, 0.91% active. AID 1259374; in the data active means inhibition above about 50%;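 further: 0% = vehicle wells with protein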
GPR151 confirm: human GPR151 activation, confirmation screen. GPR151 PathHunter beta-arrestin cells, luminescence, 90 min; % of EA-reagent control over plate median. shares compounds with GPR151 ag. 6,700 tested, under 10 active. activation, % at 11.2 µM;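 active means mean percent activation across replicates above the confirmation screen cutoff of 4.91%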
GPR119 ag: GPR119 activation, counter-screen for GPR151 activators; shares compounds with GPR151 ag; GPR119 PathHunter beta-arrestin cells, luminescence, 90 min; 0 = compound-well median, 100 = enzyme-acceptor control; activation, % at 11.2 µM; 6,700 tested, 0.3% active;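 active means mean percent activation in the counterscreen above 29.09%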;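 further: counterscreen on off-target GPR119 to flag nonselective hits from the GPR151 activator screen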
Starred values were filed as active, the others as inactive.

Results for Cc1ccccc1CS/C(Nc1ccccc1C)=C(\C#N)C(=O)NCc1cccs1 ?
TEAD-YAP block: 2; FBW7 act: 0; GPR151 ag: 0; MITF primary: 9

Results for COCCOc1nc2ccc(C)cc2cc1CNCc1nc(-c2ccccc2)n[nH]1 ?
TEAD-YAP block: -9; FBW7 act: 0; GPR151 ag: -1; MITF primary: -14

Results for CC(Oc1ccc(Br)cc1)C(=O)Nc1cccc([N+](=O)[O-])c1 (stereo unspecified) ?
TEAD-YAP block: -8; FBW7 act: 0; GPR151 ag: 6.1*; MITF primary: 19; GPR151 confirm: 2; GPR119 ag: -3

What do the screens show for `CCOc1cc(C2C(C#N)=C(N)Oc3n[nH]c(-c4ccc(OC)cc4)c32)ccc1OC(=O)c1cccs1` (stereo unspecified)?
TEAD-YAP block: 7; FBW7 act: 0; GPR151 ag: 0; MITF primary: -3

Results for Cn1/c(=N/N=C/c2ccc(C(=O)O)cc2)sc2ccccc21 ?
TEAD-YAP block: -49; FBW7 act: 0; GPR151 ag: -3; MITF primary: -6

How did CCOC(=O)CN1CCOCCN(CC(=O)OCC)CCOCC1 do in these assays?
TEAD-YAP block: 1; FBW7 act: 0; GPR151 ag: -1; MITF primary: -1

Results for Cn1nnnc1SCC(=O)Nc1nc(-c2cccs2)cs1 ?
TEAD-YAP block: 5; FBW7 act: 0; GPR151 ag: 0; MITF primary: 20

Results for Fc1cccc(Cl)c1CNCc1ccccn1 ?
TEAD-YAP block: -2; FBW7 act: -1; GPR151 ag: 1; MITF primary: 12

What do the screens show for `CCOC(=O)c1c(NC(=O)CSc2ccccn2)sc2c1CCCC2`?
TEAD-YAP block: -11; FBW7 act: 0; GPR151 ag: 6.8*; MITF primary: 11; GPR151 confirm: 0; GPR119 ag: -3

How did O=C(NCCOc1cccc2cccnc12)c1ccc(Cn2ccnc2)cc1 do in these assays?
TEAD-YAP block: 5; FBW7 act: 0; GPR151 ag: 1; MITF primary: 17

Results for Cn1c(N/N=C\c2cccc(O)c2)cc(=O)n(C)c1=O ?
TEAD-YAP block: 9; FBW7 act: 0; GPR151 ag: 3; MITF primary: 4

What do the screens show for `O=C(NCc1ccco1)c1nc2c(nnn2Cc2ccc(F)cc2)c(=O)[nH]1`?
TEAD-YAP block: 8; FBW7 act: 1; GPR151 ag: 5.3*; MITF primary: 10; GPR151 confirm: 0; GPR119 ag: -5

How did CC1CC(C)CN(S(=O)(=O)c2cc(C(=O)Nc3ccc(Oc4ccccc4)cc3)ccc2F)C1 (stereo unspecified) do in these assays?
TEAD-YAP block: -6; FBW7 act: 0; GPR151 ag: 1; MITF primary: 16

What do the screens show for `CCCOC(=O)c1c(N)sc2c1CCC(C)C2` (stereo unspecified)?
TEAD-YAP block: -9; FBW7 act: 0; GPR151 ag: 1; MITF primary: 1

What do the screens show for `COc1ccccc1NC(=O)COc1ccc(C(=O)O)cc1`?
TEAD-YAP block: 2; FBW7 act: 0; GPR151 ag: 7.9*; MITF primary: 15; GPR151 confirm: 0; GPR119 ag: 0

How did CCOc1ccccc1NC(=O)c1ccccc1NS(C)(=O)=O do in these assays?
TEAD-YAP block: 10; FBW7 act: 0; GPR151 ag: 0; MITF primary: -6

What do the screens show for `Cc1cc(C)c2[nH]c(=O)c(CN(CCCO)Cc3nnnn3CCc3ccccc3)cc2c1`?
TEAD-YAP block: 14; FBW7 act: 1; GPR151 ag: 6.0*; MITF primary: 10; GPR151 confirm: 1; GPR119 ag: 9

How did Cc1ccc(NC(=O)CC2(CC(=O)O)CCCCC2)c(C)c1 do in these assays?
TEAD-YAP block: -3; FBW7 act: 0; GPR151 ag: 5.7*; MITF primary: 15; GPR151 confirm: 0; GPR119 ag: 8

Results for NCCCNCCOc1ccc(Cl)cc1 ?
TEAD-YAP block: 1; FBW7 act: 0; GPR151 ag: 2; MITF primary: 13

Results for CC1=C(C(=O)OCc2ccc3c(c2)OCO3)C(c2cccc(Cl)c2)NC(=O)N1 (stereo unspecified) ?
TEAD-YAP block: 25; FBW7 act: 0; GPR151 ag: 6.6*; MITF primary: -4; GPR151 confirm: 1; GPR119 ag: 14

Results for O=c1oc2ccc(Cl)cc2cc1-c1csc(Nc2ccc(Cl)cc2Cl)n1 ?
TEAD-YAP block: -3; FBW7 act: 0; GPR151 ag: -1; MITF primary: 0

How did CC1Cc2cc(S(=O)(=O)NCCC(=O)NCc3ccccc3)ccc2N1C(=O)C1CC1 (stereo unspecified) do in these assays?
TEAD-YAP block: 0; FBW7 act: 0; GPR151 ag: -1; MITF primary: 1

What do the screens show for `Cc1ccc(NC(=O)c2cnccn2)c(Br)c1`?
TEAD-YAP block: -38; FBW7 act: 0; GPR151 ag: 6.4*; MITF primary: 6; GPR151 confirm: -1; GPR119 ag: -12

Results for O=C(CCCc1ccccc1)NCCOc1ccccc1 ?
TEAD-YAP block: -7; FBW7 act: 0; GPR151 ag: 5.2*; MITF primary: 6; GPR151 confirm: 0; GPR119 ag: -1

How did Cc1ccc2cc3c(nc2c1C)OCCN(C(=O)c1ccco1)C3 do in these assays?
TEAD-YAP block: 6; FBW7 act: 0; GPR151 ag: 5.7*; MITF primary: 16; GPR151 confirm: 0; GPR119 ag: -5

Results for COc1ccccc1Nc1ncc(C(=O)NCCC(C)C)c2ccccc12 ?
TEAD-YAP block: -7; FBW7 act: 0; GPR151 ag: 0; MITF primary: 14

What do the screens show for `Cc1ncn(-c2ccc(Nc3cc(-c4nocc4-c4cccnc4)ccn3)cc2)n1`?
TEAD-YAP block: -5; FBW7 act: 0; GPR151 ag: 0; MITF primary: -5

Results for CCC(C(=O)N1CCCCC1)n1ncn2c(cc3occc32)c1=O (stereo unspecified) ?
TEAD-YAP block: -6; FBW7 act: 0; GPR151 ag: 5.7*; MITF primary: 6; GPR151 confirm: 0; GPR119 ag: 6

How did CCNc1nc(NCCCN2CCCC2=O)c2ncn(C(C)C)c2n1 do in these assays?
TEAD-YAP block: 8; FBW7 act: 0; GPR151 ag: 5.4*; MITF primary: 4; GPR151 confirm: 0; GPR119 ag: -8

Results for COc1ccc(CCNC(=O)c2sc3nc(C)nc(N4CCCCC4)c3c2C)cc1OC ?
TEAD-YAP block: -3; FBW7 act: 0; GPR151 ag: 25*; MITF primary: 0; GPR151 confirm: 1; GPR119 ag: -1
